This is a sample that favours compounds with a hit; in the whole collection about 21% have one here.
TDP1 cell noCPT – qHTS for Inhibitors of human tyrosyl-DNA phosphodiesterase 1 (TDP1): qHTS in cells in absence of CPT | Potency, µM (series often up to 46.2 µM), inactives show at the top dose activity change, negative = growth inhibition, usual class: inhibitors | AID 686978, 2013 | hit rate 15% among 420,000 | DT40 Tdp1-/- hTDP1 cells, no CPT, ATP luminescence, 48 h; note: potency is the fitted concentration of half-maximal effect; % is set by controls: 0 for no effect and ±100 for the full control effect; nearly all actives have a fitted effect of over 55% in size
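Stably hTDP1-transfected Tdp1-null chicken DT40 cells were treated with library compounds minus camptothecin and grown for at least 48 hr at 37 °C, after which cellular ATP was quantified by luminescence.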
D3 antag – antagonists of human D3 dopamine receptor; hit rate 2.5% among 360,000; D3R cells, DiscoveRx beta-arrestin luminescence, antagonist mode; stronger effect = lower value; max response, negative = inhibition, %; in the data active = max response below about -50%; inconclusive = no clear call, values can overlap the other calls; note: % is set by controls: 0 for no effect and ±100 for the full control effect
Target sequence (P35462 whole entry, looked up): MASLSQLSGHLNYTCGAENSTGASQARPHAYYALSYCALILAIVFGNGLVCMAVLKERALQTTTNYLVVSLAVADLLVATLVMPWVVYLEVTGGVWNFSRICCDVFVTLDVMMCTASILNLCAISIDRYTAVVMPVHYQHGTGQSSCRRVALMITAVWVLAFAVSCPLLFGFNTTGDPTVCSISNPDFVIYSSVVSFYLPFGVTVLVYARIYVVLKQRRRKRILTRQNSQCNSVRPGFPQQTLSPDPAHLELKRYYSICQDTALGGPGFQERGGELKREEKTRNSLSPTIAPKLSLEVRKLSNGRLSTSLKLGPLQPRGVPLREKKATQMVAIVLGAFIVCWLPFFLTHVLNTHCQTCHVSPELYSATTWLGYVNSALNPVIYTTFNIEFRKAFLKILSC
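Cells plated overnight at 1500 cells/well, then exposed to library compounds with dopamine controls for 90 minutes at 37 degrees C. DiscoveRx reagent added for 30–60 minutes at room temperature; luminescence read, quantitative HTS format.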
IL1B secr inh – blocks inflammasome-driven IL-1 beta release; THP-1 LPS/ATP IL-1B secretion, AlphaLISA, 16 h; stronger effect = lower value; hit rate 4.7% among 360,000; AID 743279; activity change, % at 57.5 µM; in the data active = activity change below about -50%; inconclusive = mostly about -30% to -49%; note: % is set by controls: 0 for no effect and ±100 for the full control effect
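THP-1 cells pretreated 1 hr with compounds (up to 57.5 uM final), then stimulated with LPS (250 ng/mL final) plus ATP (1.25 mM final); secreted IL-1B measured by AlphaLISA after 16 hr, decreased signal indicating inhibition.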
DT40 TDP1 CPT – growth inhibition of DT40 Tdp1-/-;hTDP1 cells with camptothecin (screen for TDP1 inhibitors) | Potency, µM (top dose mostly 46.2 µM), for inactives: top-dose activity change, negative = growth inhibition, most hits filed as inhibitors | hit rate 12% among 420,000 | chicken DT40 Tdp1-/-;hTDP1 cells + 20 nM CPT, ATP luminescence, 48 h; note: potency is the fitted concentration of half-maximal effect; % is set by controls: 0 for no effect and ±100 for the full control effect; nearly all actives have a fitted effect of over 55% in size
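Cell growth measured by CellTiter-Glo luminescence after a minimum 48 h, 37 C compound exposure with 20 nM CPT in Tdp1-knockout DT40 cells stably expressing hTDP1, seeded 400/well; qHTS titration format.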
ClpP mod – qHTS Assay for Activators of ClpP; ATP-dependent Clp protease proteolytic subunit (Bacillus subtilis (strain 168)), P80244; purified B. subtilis ClpP, FRET peptide cleavage, 20 min; Potency, µM (series often up to 57.5 µM), for inactives: top-dose activity change, negative = active; hit rate 1.9% among 340,000; AID 651965, 2013; active = well fitted falling curve with a large enough effect; inconclusive = small, poorly fitted or top-dose-only effect; inactive = no such curve, though single readings can be large or run the other way; note: potency is the fitted concentration of half-maximal effect; the source files actives as falling curves though it sought activators and does not explain the sign; nearly all actives have a fitted effect of over 65% in size
Target sequence (P80244 whole entry, looked up): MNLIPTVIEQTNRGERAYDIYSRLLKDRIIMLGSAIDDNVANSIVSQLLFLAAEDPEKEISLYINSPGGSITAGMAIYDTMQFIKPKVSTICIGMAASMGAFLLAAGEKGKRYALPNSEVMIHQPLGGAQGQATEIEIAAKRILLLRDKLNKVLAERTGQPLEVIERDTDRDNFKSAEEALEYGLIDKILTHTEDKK
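ClpP 10 microg/mL final, pH 8 Tris/KCl buffer with BSA, glycerol, Tween-20; compound pinned in; FRET-FV substrate; RT 20 min; Ex320/Em430; ΔFRET vs ADEP 5.8 microM, DMSO, no enzyme.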
D3 ag – activates the human D3 dopamine receptor. P35462. D3R DiscoveRx beta-arrestin cells, luminescence, 90 min. max activation, %. hit rate 0.58% among 410,000. AID 652048; in the data active = max activation above about 30%; note: 0% is about no effect
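Cells at 1500/well, incubated overnight, then treated with pinned compounds (dopamine as control) for 90 min at 37 degrees C. DiscoveRx reagent added for 30 - 60 minutes at room temperature; luminescence read.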
Starred values were filed as active, the others as inactive. Unless noted, calls come from the whole dose curve; as a rule, active = well fitted inhibition curve with a large enough effect; inconclusive = small, poorly fitted or top-dose-only effect; inactive = flat fitted curve, though single readings scatter.

What do the screens show for `O=C(NNc1cccc(Cl)n1)Nc1ccccc1`?
TDP1 cell noCPT: -16%; D3 antag: -9; IL1B secr inh: -10; DT40 TDP1 CPT: 1%; ClpP mod: 0%; D3 ag: 1

Results for CC(=O)c1cccc(NC(=O)C2CC(=O)N(C3CCCC3)C2)c1 (configuration not stated) ?
TDP1 cell noCPT: -1%; D3 antag: -14; IL1B secr inh: -1; DT40 TDP1 CPT: 10%; ClpP mod: 1%; D3 ag: 4

What do the screens show for `COc1cc(-c2noc(-c3cc(C)[nH]n3)n2)cc(OC)c1OC`?
TDP1 cell noCPT: inconclusive; DT40 TDP1 CPT: -20%; ClpP mod: 0%; D3 ag: 9

How did O=C(NCCS(=O)(=O)N1CCN(c2ccc(F)cc2)CC1)C12CC3CC(CC(C3)C1)C2 do in these assays?
TDP1 cell noCPT: 16µM*; D3 antag: 13; IL1B secr inh: -19; DT40 TDP1 CPT: 18µM*; ClpP mod: -1%; D3 ag: 6

What do the screens show for `Cc1ccn2c(=O)cc(COc3ccc(NC(=O)c4ccccc4F)cc3)nc2c1`?
TDP1 cell noCPT: 2%; DT40 TDP1 CPT: 8%; ClpP mod: -3%; D3 ag: 3

How did Fc1cccc(Cc2noc(CN3CCN(C4CCc5ccccc5C4)CC3)n2)c1 (configuration not stated) do in these assays?
TDP1 cell noCPT: inconclusive; D3 antag: -10; IL1B secr inh: 23; DT40 TDP1 CPT: inconclusive; D3 ag: -16

What do the screens show for `O=c1c2c(nc3c(-c4ccccc4)c[nH]n13)CCC2`?
TDP1 cell noCPT: 16µM*; D3 antag: -13; IL1B secr inh: 18; DT40 TDP1 CPT: inconclusive; ClpP mod: 25µM*; D3 ag: -7

What do the screens show for `O=C(c1cccs1)N1CCN(c2ccc([N+](=O)[O-])cc2F)CC1`?
TDP1 cell noCPT: -21%; D3 antag: -1; IL1B secr inh: 0; DT40 TDP1 CPT: inconclusive; ClpP mod: 1%; D3 ag: 20

Results for COc1ccc(CCN2C(=O)N(c3ccc(F)cc3)C(=O)C2CC(=O)Nc2ccccc2)cc1 (configuration not stated) ?
TDP1 cell noCPT: inconclusive; DT40 TDP1 CPT: inconclusive; ClpP mod: 0%; D3 ag: 4

How did Cc1ccc2c(=O)cc(C(=O)Nc3ccc(S(=O)(=O)Nc4ncccn4)cc3)oc2c1C do in these assays?
TDP1 cell noCPT: inconclusive; DT40 TDP1 CPT: inconclusive; ClpP mod: -1%; D3 ag: 1

What do the screens show for `Cc1ccc(S(=O)(=O)N2CCCc3cc(NS(=O)(=O)c4ccc(F)cc4)ccc32)cc1`?
TDP1 cell noCPT: 18µM*; DT40 TDP1 CPT: inconclusive; ClpP mod: 0%; D3 ag: 5

What do the screens show for `Cc1cccc(C(=O)NCC2CCCO2)c1` (configuration not stated)?
TDP1 cell noCPT: 2%; D3 antag: -54*; IL1B secr inh: 6; DT40 TDP1 CPT: 2%; ClpP mod: 1%; D3 ag: 3

Results for CN(C)c1ccc(C(C(=O)NCC2CCCO2)N(Cc2ccco2)C(=O)c2snc(C(N)=O)c2N)cc1 (configuration not stated) ?
TDP1 cell noCPT: inconclusive; D3 antag: 51; IL1B secr inh: -3; DT40 TDP1 CPT: inconclusive; D3 ag: 18

How did O=C(CSc1nnc(-c2cccs2)n1-c1cccc(Cl)c1)c1cccc2c1OCCO2 do in these assays?
TDP1 cell noCPT: 16µM*; D3 antag: 19; IL1B secr inh: -1; DT40 TDP1 CPT: inconclusive; ClpP mod: -3%; D3 ag: -2

Results for COc1ccc(CCNC(=O)c2ccc3[nH]c(C)c(C)c3c2)cc1OC ?
TDP1 cell noCPT: 23µM*; DT40 TDP1 CPT: inconclusive; ClpP mod: -3%; D3 ag: -11

How did CCCCC(=O)N1CCN(c2nc3ccc(F)cc3s2)CC1 do in these assays?
TDP1 cell noCPT: 8.2µM*; D3 antag: -2; IL1B secr inh: -2; DT40 TDP1 CPT: inconclusive; ClpP mod: 1%; D3 ag: -9

Results for COc1ccc(C(=O)CSc2nc3cc(C(=O)NC4CCCC4)ccc3c(=O)n2CC2CCCO2)cc1 (configuration not stated) ?
TDP1 cell noCPT: inconclusive; DT40 TDP1 CPT: inconclusive; ClpP mod: -3%; D3 ag: 9

How did Cc1ccc(-c2nc(N)sc2C)cc1 do in these assays?
TDP1 cell noCPT: 0%; D3 antag: 0; IL1B secr inh: inconclusive; DT40 TDP1 CPT: 0%; ClpP mod: 0%; D3 ag: 0

Results for COc1ccc(OCC(=O)Nc2ccccc2N2CCCCC2)cc1 ?
TDP1 cell noCPT: 1.6µM*; D3 antag: 19; IL1B secr inh: 3; DT40 TDP1 CPT: 1.6µM*; ClpP mod: 0%; D3 ag: 9

What do the screens show for `O=C(CCC(=O)N1CCN(Cc2ccc(F)cc2)CC1)Nc1nnc(C2CCCCC2)s1`?
TDP1 cell noCPT: -4%; D3 antag: 0; IL1B secr inh: -17; DT40 TDP1 CPT: inconclusive; ClpP mod: 2%; D3 ag: 3

What do the screens show for `Cc1ccc(-c2csc3nnc(SCC(=O)Nc4nsc(-c5ccccc5)n4)n23)cc1`?
TDP1 cell noCPT: 23µM*; D3 antag: 10; IL1B secr inh: -23; DT40 TDP1 CPT: 21µM*; ClpP mod: -2%; D3 ag: 14

How did Cc1nnc(SCC(=O)Nc2ccc(O)cc2)c2ccccc12 do in these assays?
TDP1 cell noCPT: -7%; D3 antag: -13; IL1B secr inh: -98*; DT40 TDP1 CPT: 21%; D3 ag: -11

What do the screens show for `O=C(Nc1cccc(C(=O)O)c1)/C(=C/c1ccc([N+](=O)[O-])cc1)NC(=O)c1ccccc1`?
TDP1 cell noCPT: -7%; D3 antag: -6; IL1B secr inh: -15; DT40 TDP1 CPT: -5%; ClpP mod: 0%; D3 ag: -2

How did COc1ccc(NC(=O)C2CCCN(c3nnc(C)c4c(C)n(-c5ccccc5)nc34)C2)cc1Cl (configuration not stated) do in these assays?
TDP1 cell noCPT: 16µM*; DT40 TDP1 CPT: 10µM*; ClpP mod: 4%; D3 ag: 7

High-throughput results deposited in PubChem by National Center for Advancing Translational Sciences (NCATS).
